In all, about 140,000 sequences were measured (“enrichment ratio after two sorts for PhoP signalling”: median about 0, highest 2% from about 11 on). The entries come from a sample that favours the highest values as a whole.
B1: PhoQ; a variant is named by its letters at X, in order, P23837 (parent)
chain: MKKLLRLFFPLSLRVRFLLATAAVVLVLSLAYGMVALIGYSVSFDKTTFRLLRGESNLFYTLAKWENNKLHVELPENIDKQSPTMTLIYDENGQLLWAQRDVPWLMKMIQPDWLKSNGFHEIEADVNDTSLLLSGDHSIQQQLQEVREDDDDAEMTHSVAVNVYPATSRMPKLTIVVVDTIPVELKSSYMVWSWFIYVLSANLLLVIPLLWVAAWWSLRPIEALAKEVRELEEHNRELLNPATTRELTSLVRNLNRLLKSERERYDKYRTTLTDLTHSLKTPLXXLQXXLRSLRSEKMSVSDAEPVMLEQISRISQQIGYYLHRASMRGGTLLSRELHPVAPLLDNLTSALNKVYQRKGVNISLDISPEISFVGEQNDFVEVMGNVLDNACKYCLEFVEISARQTDEHLYIVVEDDGPGIPLSKREVIFDRGQRVDTLRPGQGVGLAVAREITEQYEGKIVAGESMLGGARMEVIFGRQHSAPKDE

Variants of: B1
Assay: enrichment ratio after two sorts for PhoP signalling (ratio (wild type AVST 3.29)); higher = more functional
Settings: with PhoP (E. coli)
For EAPV, the enrichment ratio was ≤ 0.25.
For PSRQ, the enrichment ratio was ≤ 0.25.
For MGCC, the enrichment ratio was ≤ 0.25.
For VYFN, the enrichment ratio was ≤ 0.25.
In the case of VGPY, the enrichment ratio is reported as ≤ 0.25.
With LCTR the enrichment ratio was ≤ 0.25.
In the case of ADWT, the enrichment ratio is reported as ≤ 0.25.
Work on SEWT yielded an enrichment ratio of 13.2.
With HPWT the enrichment ratio was ≤ 0.25.
In the case of RLWT, the enrichment ratio is reported as ≤ 0.25.
With SPWT the enrichment ratio was ≤ 0.25.
TEWT was tested, and the enrichment ratio was 12.8.
In the case of LLWT, the enrichment ratio is reported as ≤ 0.25.
KSWT was tested, and the enrichment ratio was ≤ 0.25.
With LEWT the enrichment ratio was 12.5.
In the case of LRWT, the enrichment ratio is reported as ≤ 0.25.
SLWT was tested, and the enrichment ratio was ≤ 0.25.
TDWT showed an enrichment ratio of 25.1.
MNIK was tested, and the enrichment ratio was ≤ 0.25.
LKPQ was tested, and the enrichment ratio was ≤ 0.25.
MYHS was tested, and the enrichment ratio was ≤ 0.25.
LAEQ was tested, and the enrichment ratio was ≤ 0.25.
KQHW was tested, and the enrichment ratio was ≤ 0.25.
LWPI was tested, and the enrichment ratio was ≤ 0.25.
With IYVA the enrichment ratio was ≤ 0.25.
In the case of RPSC, the enrichment ratio is reported as ≤ 0.25.
GEHV was tested, and the enrichment ratio was ≤ 0.25.
For YVEW, the enrichment ratio was ≤ 0.25.
RVGM was tested, and the enrichment ratio was ≤ 0.25.
GLSK was tested, and the enrichment ratio was ≤ 0.25.
With TGSL the enrichment ratio was 16.8.
Work on TISL yielded an enrichment ratio of 19.4.
VLSL showed an enrichment ratio of 0.415.
NISL was tested, and the enrichment ratio was 0.771.
For TLSL, the enrichment ratio was 15.8.
WISL was tested, and the enrichment ratio was ≤ 0.25.
GDSL was tested, and the enrichment ratio was ≤ 0.25.
In the case of GGSL, the enrichment ratio is reported as 3.4.
Variant SLSL has an enrichment ratio of 10.7.
With GLSL the enrichment ratio was 11.5.
For NGSL, the enrichment ratio was ≤ 0.25.
WCCL was tested, and the enrichment ratio was ≤ 0.25.
With HISH the enrichment ratio was ≤ 0.25.
VTMH was tested, and the enrichment ratio was ≤ 0.25.
With AIRA the enrichment ratio was ≤ 0.25.
TVSY gave an enrichment ratio of 10.4.
MVVG was tested, and the enrichment ratio was ≤ 0.25.
YGHF was tested, and the enrichment ratio was ≤ 0.25.
Variant SGSL has an enrichment ratio of 11.8.
For KASL, the enrichment ratio was ≤ 0.25.
In the case of NVSL, the enrichment ratio is reported as ≤ 0.25.
TVSL gave an enrichment ratio of 14.4.
In the case of SPSL, the enrichment ratio is reported as ≤ 0.25.
NASL was tested, and the enrichment ratio was ≤ 0.25.
Work on TASL yielded an enrichment ratio of 15.1.
In the case of YWEI, the enrichment ratio is reported as ≤ 0.25.
For PCWT, the enrichment ratio was ≤ 0.25.
HICM was tested, and the enrichment ratio was ≤ 0.25.
For DTPM, the enrichment ratio was ≤ 0.25.
Work on FGCI yielded an enrichment ratio of 7.38.
In the case of SQCQ, the enrichment ratio is reported as 3.73.
SPCQ was tested, and the enrichment ratio was ≤ 0.25.
In the case of STCQ, the enrichment ratio is reported as 15.3.
TGCQ gave an enrichment ratio of 13.9.
For GECS, the enrichment ratio was 7.23.
In the case of RGCQ, the enrichment ratio is reported as ≤ 0.25.
In the case of FGCS, the enrichment ratio is reported as ≤ 0.25.
FGCQ gave an enrichment ratio of 13.2.
For NGCQ, the enrichment ratio was ≤ 0.25.
GECI showed an enrichment ratio of 7.86.
GECQ was tested, and the enrichment ratio was 17.
WIRR was tested, and the enrichment ratio was ≤ 0.25.
DKPL was tested, and the enrichment ratio was ≤ 0.25.
For LNCS, the enrichment ratio was ≤ 0.25.
HHGV was tested, and the enrichment ratio was ≤ 0.25.
For NSRQ, the enrichment ratio was ≤ 0.25.
In the case of LTKK, the enrichment ratio is reported as ≤ 0.25.
For ARTW, the enrichment ratio was ≤ 0.25.
In the case of SHKM, the enrichment ratio is reported as ≤ 0.25.
With ACGT the enrichment ratio was 4.5.
HFGF was tested, and the enrichment ratio was ≤ 0.25.
In the case of MLHA, the enrichment ratio is reported as ≤ 0.25.
With GTCQ the enrichment ratio was 13.4.
With GNHP the enrichment ratio was ≤ 0.25.
Work on GNCQ yielded an enrichment ratio of 12.1.
Variant TTCQ has an enrichment ratio of 18.9.
GICQ showed an enrichment ratio of 10.3.
With MTCQ the enrichment ratio was ≤ 0.25.
For GECL, the enrichment ratio was 5.03.
In the case of YTCQ, the enrichment ratio is reported as 1.7.
For DTCQ, the enrichment ratio was ≤ 0.25.
With ITCQ the enrichment ratio was ≤ 0.25.
For GECA, the enrichment ratio was 1.47.
GECV gave an enrichment ratio of 16.3.
With MPVD the enrichment ratio was ≤ 0.25.
In the case of LRSS, the enrichment ratio is reported as ≤ 0.25.
For QFGG, the enrichment ratio was ≤ 0.25.
With YYIN the enrichment ratio was ≤ 0.25.
In the case of IIQY, the enrichment ratio is reported as ≤ 0.25.
For NRIW, the enrichment ratio was ≤ 0.25.
For HQPD, the enrichment ratio was ≤ 0.25.
With YMHI the enrichment ratio was ≤ 0.25.
In the case of FYKD, the enrichment ratio is reported as ≤ 0.25.
In the case of HRDN, the enrichment ratio is reported as ≤ 0.25.
With QQHS the enrichment ratio was ≤ 0.25.
Variant YSME has an enrichment ratio of 1.23.
MDWD was tested, and the enrichment ratio was ≤ 0.25.
With FRMF the enrichment ratio was ≤ 0.25.
With GGCQ the enrichment ratio was 13.2.
In the case of NICQ, the enrichment ratio is reported as ≤ 0.25.
For GHCQ, the enrichment ratio was ≤ 0.25.
LNMQ was tested, and the enrichment ratio was ≤ 0.25.
With NCQG the enrichment ratio was ≤ 0.25.
KALL was tested, and the enrichment ratio was ≤ 0.25.
Work on TALQ yielded an enrichment ratio of 15.2.
Variant TALL has an enrichment ratio of 12.
In the case of KALQ, the enrichment ratio is reported as ≤ 0.25.
Variant NALL has an enrichment ratio of 5.99.
Work on TALI yielded an enrichment ratio of 18.1.
For NWCN, the enrichment ratio was ≤ 0.25.
In the case of TACN, the enrichment ratio is reported as 13.
TADK was tested, and the enrichment ratio was ≤ 0.25.
YACN was tested, and the enrichment ratio was ≤ 0.25.
Variant IALI has an enrichment ratio of 9.02.
NALQ was tested, and the enrichment ratio was ≤ 0.25.
With PICT the enrichment ratio was ≤ 0.25.
With DTQQ the enrichment ratio was ≤ 0.25.
In the case of VDFR, the enrichment ratio is reported as ≤ 0.25.
SNNF showed an enrichment ratio of 6.15.
For GFIP, the enrichment ratio was ≤ 0.25.
GLMF gave an enrichment ratio of 1.04.
With FESF the enrichment ratio was ≤ 0.25.
For AAEK, the enrichment ratio was ≤ 0.25.
QIFT was tested, and the enrichment ratio was ≤ 0.25.
TALC was tested, and the enrichment ratio was 20.9.
Work on TALA yielded an enrichment ratio of 13.8.
For TAQN, the enrichment ratio was ≤ 0.25.
With EALN the enrichment ratio was ≤ 0.25.
Variant TALS has an enrichment ratio of 10.9.
For TALN, the enrichment ratio was 18.9.
TALT gave an enrichment ratio of 9.61.
With KALC the enrichment ratio was ≤ 0.25.
With IALC the enrichment ratio was 1.46.
MHGF was tested, and the enrichment ratio was ≤ 0.25.
With YMMK the enrichment ratio was ≤ 0.25.
QQSN was tested, and the enrichment ratio was ≤ 0.25.
NNFF was tested, and the enrichment ratio was ≤ 0.25.
VDVG was tested, and the enrichment ratio was ≤ 0.25.
In the case of FFRS, the enrichment ratio is reported as ≤ 0.25.
For FHDF, the enrichment ratio was ≤ 0.25.
MQYS showed an enrichment ratio of 6.75.
In the case of QTFE, the enrichment ratio is reported as ≤ 0.25.
SEKM was tested, and the enrichment ratio was ≤ 0.25.

Source: a collection of fitness landscapes (doi:10.1126/science.1257360)
